Source: the supplement of paper PMC10849652
About 7,900 targets were measured; listed, in parts, are those with a hit and a random draw of the rest. About 0.6% of all pairs of compound and target were hits. Unmarked numbers belong to inactive results.

Columns and labels:
Test in all cases: log2 fold change, soluble protein after heating vs DMSO (PISA); higher = thermal stabilisation; K562 cells, 10 uM, 30 min; active = over 0.2 and 3.5 SD of the protein, either way, in both replicates (recomputed)
erlotinib = compound: C#Cc1cccc(Nc2ncnc3cc(OCCOC)c(OCCOC)cc23)c1 [erlotinib]
How it was run: (§1)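 For each measurement, 10 μM compound was applied for 30 min to K562 cells at 2×10^6 cells/mL. Aliquots were heated for 3 min across 48°C-58°C, pooled, and extracted in PBS with 0.5% NP-40 at 4°C; the supernatant after 21,000xg for 90 min was soluble protein. This was quantified by TMTpro 16plex LC-MS/MS with channel sums equalised, and thermal stability was reported relative to control samples from duplicates, on a log2 fold-change scale.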

[1] = compound: C/C(=N\NC(=O)C1=CC(=CC=C1)S(=O)(=O)N2CCOCC2)/C3=C(C=CC(=C3)Cl)O
How it was run: as §1

[2] = compound: C1=CC(=C(C=C1Cl)C2=NC3=NC=CN=C3C(=N2)NC4=CC=NC=C4)F
How it was run: as §1

[3] = compound: C1=CC(=CC=C1C2=NC3=C(N2)C=C(C=C3)C(=O)N)OC4=CC=C(C=C4)Cl
How it was run: as §1

[4] = compound: C1=CC2=C(C=CC(=C2)/C=C\3/C(=O)NC(=NCC4=CC=CS4)S3)N=C1
How it was run: as §1

[5] = compound: C1=CC2=NC=CN=C2C=C1/C=C/3\C(=O)NC(=O)S3
How it was run: as §1

[6] = compound: C1=CC=C(C=C1)C2=NC(=C(N2)C3=CC=NC=C3)C4=CC(=C(C=C4)Cl)O
How it was run: as §1

[7] = compound: C1=CC=C2C(=C1)C3=NNC4=CC=CC(=C43)C2=O
How it was run: as §1

[8] = compound: C1CCN(C1)C(=O)NC2=CC=CC(=C2)NC3=NC=C(C(=N3)NCCC4=CN=CN4)Br
How it was run: as §1

[9] = compound: C1CN(CCC1(CC2=CC=C(C=C2)Cl)N)C3=NC=NC4=C3C=CN4
How it was run: as §1

IRAK-1-4 Inhibitor I = compound: C1COCCN1CCN2C3=CC=CC=C3N=C2NC(=O)C4=CC(=CC=C4)[N+](=O)[O-] [IRAK-1-4 Inhibitor I]
How it was run: as §1

ibrutinib = compound: C=CC(=O)N1CCC[C@@H](n2nc(-c3ccc(Oc4ccccc4)cc3)c3c(N)ncnc32)C1 [ibrutinib]
How it was run: as §1

[10] = compound: CC(=O)c1cnc2ccc(-c3cc(Cl)c(O)c(Cl)c3)nc2c1N[C@H]1CC[C@H](CN(C)C)CC1
How it was run: as §1

ralimetinib = compound: CC(C)(C)Cn1c(N)nc2ccc(-c3[nH]c(C(C)(C)C)nc3-c3ccc(F)cc3)nc21 [ralimetinib]
How it was run: as §1

[11] = compound: CC(C)(O)CC(=O)NCCn1ccc2ncnc(Nc3ccc(Oc4cccc(C(F)(F)F)c4)c(Cl)c3)c21
How it was run: as §1

[12] = compound: CC(C)C1=C2N=C(C=C(N2N=C1)NCC3=CC=CC=C3)NCCCCCCN
How it was run: as §1

[13] = compound: CC(C)C[C@@H](C=O)NC(=O)[C@H](CC(C)C)NC(=O)[C@H](CC(C)C)NC(=O)OCc1ccccc1
How it was run: as §1

pinometostat = compound: CC(C)N(C[C@H]1O[C@@H](n2cnc3c(N)ncnc32)[C@H](O)[C@@H]1O)[C@H]1C[C@@H](CCc2nc3cc(C(C)(C)C)ccc3[nH]2)C1 [pinometostat]
How it was run: as §1

[14] = compound: CC1=C(C(CC(=O)N1)C2=CC=C(C=C2)C(F)(F)F)C(=O)NC3=C(C=C4C(=C3)C=NN4)F
How it was run: as §1

[15] = compound: CC1=C(C2=C(C=C1)C(=O)C3=CC=CC=C3N2CCCN)C
How it was run: as §1

Chain of UniProt P33240 (P33240 whole entry, looked up): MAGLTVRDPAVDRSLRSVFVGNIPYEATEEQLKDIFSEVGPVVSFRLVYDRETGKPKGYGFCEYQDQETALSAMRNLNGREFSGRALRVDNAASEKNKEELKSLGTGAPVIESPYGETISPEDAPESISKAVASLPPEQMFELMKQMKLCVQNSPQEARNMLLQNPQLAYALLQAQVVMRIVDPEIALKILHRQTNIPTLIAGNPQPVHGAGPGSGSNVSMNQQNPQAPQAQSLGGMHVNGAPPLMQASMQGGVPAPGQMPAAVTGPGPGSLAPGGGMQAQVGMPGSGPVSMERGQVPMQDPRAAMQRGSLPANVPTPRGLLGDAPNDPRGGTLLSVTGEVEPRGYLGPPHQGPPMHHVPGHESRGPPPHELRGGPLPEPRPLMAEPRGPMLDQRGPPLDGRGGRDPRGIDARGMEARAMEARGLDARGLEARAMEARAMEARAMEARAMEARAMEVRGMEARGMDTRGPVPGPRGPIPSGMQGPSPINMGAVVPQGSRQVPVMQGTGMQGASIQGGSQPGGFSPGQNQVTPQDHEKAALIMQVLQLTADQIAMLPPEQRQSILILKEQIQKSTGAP
Chain of UniProt Q96CF2 (Q96CF2 whole entry, looked up): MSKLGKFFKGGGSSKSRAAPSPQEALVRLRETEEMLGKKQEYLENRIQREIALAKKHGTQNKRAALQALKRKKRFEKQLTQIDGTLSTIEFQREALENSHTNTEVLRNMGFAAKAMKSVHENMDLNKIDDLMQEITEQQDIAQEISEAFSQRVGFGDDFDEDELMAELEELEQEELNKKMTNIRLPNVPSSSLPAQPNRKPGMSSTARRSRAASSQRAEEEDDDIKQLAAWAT
Chain of UniProt Q96GQ5 (Q96GQ5 whole entry, looked up): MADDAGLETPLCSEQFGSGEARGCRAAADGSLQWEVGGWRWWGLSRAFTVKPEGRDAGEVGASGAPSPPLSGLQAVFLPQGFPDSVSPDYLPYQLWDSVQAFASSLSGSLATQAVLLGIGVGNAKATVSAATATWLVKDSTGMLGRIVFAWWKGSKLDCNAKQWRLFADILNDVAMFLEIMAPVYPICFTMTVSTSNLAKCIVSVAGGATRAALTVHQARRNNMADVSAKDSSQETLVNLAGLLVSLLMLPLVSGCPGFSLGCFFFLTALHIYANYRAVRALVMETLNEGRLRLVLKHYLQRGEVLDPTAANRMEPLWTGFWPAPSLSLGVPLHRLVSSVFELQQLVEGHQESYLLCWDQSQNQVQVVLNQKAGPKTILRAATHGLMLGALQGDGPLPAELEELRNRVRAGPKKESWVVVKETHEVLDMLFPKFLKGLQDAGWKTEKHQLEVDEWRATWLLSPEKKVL
Chain of UniProt Q53ET0 (Q53ET0 whole entry, looked up): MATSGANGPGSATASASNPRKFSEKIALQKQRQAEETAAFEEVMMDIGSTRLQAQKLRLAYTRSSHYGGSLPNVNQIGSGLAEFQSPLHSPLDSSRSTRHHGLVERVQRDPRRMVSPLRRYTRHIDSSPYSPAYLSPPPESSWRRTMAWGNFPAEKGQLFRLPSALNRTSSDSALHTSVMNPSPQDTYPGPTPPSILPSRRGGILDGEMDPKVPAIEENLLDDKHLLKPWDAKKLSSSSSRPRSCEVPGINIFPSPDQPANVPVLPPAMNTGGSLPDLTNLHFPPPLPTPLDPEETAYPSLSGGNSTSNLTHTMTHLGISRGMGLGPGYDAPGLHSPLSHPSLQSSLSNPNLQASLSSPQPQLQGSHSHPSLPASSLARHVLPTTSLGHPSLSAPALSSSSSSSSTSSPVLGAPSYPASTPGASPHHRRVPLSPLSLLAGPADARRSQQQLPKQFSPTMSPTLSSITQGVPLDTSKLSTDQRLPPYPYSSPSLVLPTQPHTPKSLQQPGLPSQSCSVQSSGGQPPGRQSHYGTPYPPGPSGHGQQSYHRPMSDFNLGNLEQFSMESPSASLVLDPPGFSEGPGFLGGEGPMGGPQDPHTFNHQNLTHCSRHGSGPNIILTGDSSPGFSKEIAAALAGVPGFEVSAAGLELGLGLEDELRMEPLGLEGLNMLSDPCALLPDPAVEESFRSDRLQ
Chain of UniProt Q8N163 (Q8N163 whole entry, looked up): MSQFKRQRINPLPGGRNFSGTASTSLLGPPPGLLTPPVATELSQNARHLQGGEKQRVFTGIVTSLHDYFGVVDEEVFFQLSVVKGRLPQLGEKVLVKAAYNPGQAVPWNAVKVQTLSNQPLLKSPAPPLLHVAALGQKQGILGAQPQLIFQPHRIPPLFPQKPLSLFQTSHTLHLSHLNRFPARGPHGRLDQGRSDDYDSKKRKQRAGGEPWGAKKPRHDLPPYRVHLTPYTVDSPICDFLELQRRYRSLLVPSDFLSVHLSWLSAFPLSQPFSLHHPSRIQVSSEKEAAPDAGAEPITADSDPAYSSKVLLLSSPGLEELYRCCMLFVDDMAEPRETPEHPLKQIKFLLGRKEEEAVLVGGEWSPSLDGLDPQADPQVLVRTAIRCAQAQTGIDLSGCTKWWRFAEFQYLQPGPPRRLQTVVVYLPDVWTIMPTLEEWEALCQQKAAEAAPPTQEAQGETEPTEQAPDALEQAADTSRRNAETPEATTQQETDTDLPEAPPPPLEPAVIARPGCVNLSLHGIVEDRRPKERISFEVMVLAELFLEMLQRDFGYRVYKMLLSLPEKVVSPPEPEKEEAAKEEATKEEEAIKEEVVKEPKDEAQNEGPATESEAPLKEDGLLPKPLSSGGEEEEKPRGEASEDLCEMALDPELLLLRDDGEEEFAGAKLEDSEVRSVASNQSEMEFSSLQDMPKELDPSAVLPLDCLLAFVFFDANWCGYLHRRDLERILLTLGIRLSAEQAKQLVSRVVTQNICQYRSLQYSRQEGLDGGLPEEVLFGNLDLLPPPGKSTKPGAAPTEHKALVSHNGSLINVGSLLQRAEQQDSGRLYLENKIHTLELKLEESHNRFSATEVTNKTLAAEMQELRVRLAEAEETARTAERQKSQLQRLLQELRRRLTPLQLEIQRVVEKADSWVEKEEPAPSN
Chain of UniProt Q9NRR8 (Q9NRR8 whole entry, looked up): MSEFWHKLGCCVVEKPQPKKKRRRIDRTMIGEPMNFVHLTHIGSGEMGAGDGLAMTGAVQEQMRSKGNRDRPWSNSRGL
Chain of UniProt A6NHX0 (A6NHX0 whole entry, looked up): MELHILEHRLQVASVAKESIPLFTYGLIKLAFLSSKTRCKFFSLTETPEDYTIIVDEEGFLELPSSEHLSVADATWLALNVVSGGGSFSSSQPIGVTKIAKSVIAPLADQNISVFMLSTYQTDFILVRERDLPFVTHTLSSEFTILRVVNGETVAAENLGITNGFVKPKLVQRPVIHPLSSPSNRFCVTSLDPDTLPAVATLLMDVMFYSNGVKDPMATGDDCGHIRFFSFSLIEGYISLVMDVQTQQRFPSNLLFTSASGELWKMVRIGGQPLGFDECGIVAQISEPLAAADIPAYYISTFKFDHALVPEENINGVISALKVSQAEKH

| Target | log2 fold change (erlotinib) | log2 fold change [1] | log2 fold change [2] | log2 fold change [3] | log2 fold change [4] | log2 fold change [5] | log2 fold change [6] | log2 fold change [7] | log2 fold change [8] | log2 fold change [9] | log2 fold change (IRAK-1-4 Inhibitor I) | log2 fold change (ibrutinib) | log2 fold change [10] | log2 fold change (ralimetinib) | log2 fold change [11] | log2 fold change [12] | log2 fold change [13] | log2 fold change (pinometostat) | log2 fold change [14] | log2 fold change [15] |
| --- | --- | --- | --- | --- | --- | --- | --- | --- | --- | --- | --- | --- | --- | --- | --- | --- | --- | --- | --- | --- |
| CDC42SE1 (UniProt Q9NRR8) | 0.078 | 0.041 | -0.005 | 0.014 | 0.021 | 0 | -0.009 | -0.207 | 0.023 | -0.012 | 0.066 | 0.049 | -0.004 | 0.021 | 0.042 | -0.111 | 0.074 | 0.11 | 0.282 | 0.015 |
| CASTOR2 (UniProt A6NHX0) | -0.026 | 0.117 | 0.013 | 0.018 | -0.031 | 0.017 | 0.029 | -0.017 | -0.065 | -0.002 | 0.078 | 0.046 | 0.008 | -0.006 | 0.016 | 0.031 | 0.046 | -0.013 | -0.004 | 0.019 |
| CCAR2 isoform 2 (UniProt Q8N163) | 0.027 | 0.063 | 0.033 | -0.014 | 0.071 | 0 | 0.014 | -0.039 | 0.001 | 0.007 | -0.111 | -0.061 | -0.037 | 0.027 | -0.222 | -0.477 (active) | -0.004 | -0.039 | 0.111 | -0.252 |
| CRYM-AS1 (UniProt A6NIL9) | 0.13 | -0.214 | 0.027 | 0.23 | 0.089 | -0.725 | 0.024 | 0.073 | -0.27 | 0.108 | 0.13 | 0.172 | -0.017 | -0.063 | -0.108 | -0.088 | 0.168 | 0.054 | 0.038 | -0.099 |
| CSTF2 (UniProt P33240) | 0.032 | -0.002 | -0.011 | 0.017 | 0.017 | 0.051 | -0.076 | 0.023 | 0.033 | -0.061 | 0.011 | 0.008 | 0.057 | -0.006 | 0.025 | 0.093 | -0.006 | -0.008 | 0 | 0.169 |
| C16orf58 (UniProt Q96GQ5) | 0.033 | 0.01 | 0.051 | 0.023 | 0.061 | 0.042 | -0.001 | -0.021 | 0.006 | 0.036 | 0.031 | -0.022 | 0.01 | -0.017 | -0.045 | -0.199 | 0.001 | 0.005 | 0.001 | 0.045 |
| CRTC2 (UniProt Q53ET0) | 0.194 | 0.151 | 0.039 | 0.035 | 0.093 | 0.073 | -0.129 | -0.14 | -0.233 | 0.08 | -0.024 | -0.048 | -0.151 | 0 | -0.053 | -0.058 | -0.032 | 0.01 | 0.113 | 0.101 |
| CHMP4C (UniProt Q96CF2) | 0.036 | 0.06 | 0.476 (active) | -0.025 | 0.054 | 0.134 | -0.064 | -0.043 | 0.058 | 0.034 | 0.097 | -0.022 | -0.028 | -0.087 | -0.018 | -0.099 | 0.039 | -0.095 | 0.021 | -0.019 |
